From PubChem
aSyn UTR act: Activators via SNCA 5'UTR binding, MLPCN; hit rate 7.1% among 300,000; activity score, % (tested at 7.5 µM), hits read low; alpha-synuclein 5'UTR reporter, activators screen; AID 1814; in the data active = activity score below about -60%
Of the large screens only hits and unclear results are named; the others gave an inactive call. The list is a sample of the results.

Cc1ccc(-n2cnc3sc(C)c(C)c3c2=O)cc1	aSyn UTR act -98
c1coc(CNc2nc3ccccc3s2)c1	aSyn UTR act -137.2
CCn1cnc2cc(NC(=O)c3ccc(C)cc3)ccc21	aSyn UTR act -105.5
Cc1ccc(N=C(c2cccs2)N2CCOCC2)cc1	aSyn UTR act -66
COc1ccc(C2CC(=O)N(C)c3ccccc3S2)cc1OC (stereo not drawn)	aSyn UTR act -87
O=C(/C=C/Nc1cccc(F)c1)c1ccco1	aSyn UTR act -264.0
Cc1cc2ncn(C(=O)N3CCC(C)CC3)c2cc1C	aSyn UTR act -67
O=C(COC(=O)/C=C/c1cccs1)Nc1nc(-c2cccc(Br)c2)cs1	aSyn UTR act -79
O=C(COc1ccccc1)NCCSc1ccccc1	aSyn UTR act -99
C/C(=N/Nc1nc(-c2ccc(Cl)cc2)cs1)c1cccs1	aSyn UTR act -74.9
CC(C)C(=O)Nc1cccc(NC(=S)NC(=O)c2ccc3c(c2)OCO3)c1	aSyn UTR act -158
O=C(COC(=O)Cn1cnc2ccccc21)Nc1cc2c(cc1Cl)C(=O)c1ccccc1C2=O	aSyn UTR act -162
Cc1nc2cc(-c3ccc(Br)cc3)[nH]n2c(=O)c1Cl	aSyn UTR act -74
Cc1c(C(=O)Nc2cccc([N+](=O)[O-])c2)cnn1-c1ccccc1	aSyn UTR act -137
CCOC(=O)c1cn(CC)c2c(ccc3ccccc32)c1=O	aSyn UTR act -89.7
COc1cccc(/C=C2\Oc3ccc(O)cc3C2=O)c1O	none
N#CC1=C(N)Nc2nc3ccccc3n2C1c1ccc(F)cc1 (stereo not drawn)	aSyn UTR act -117
COc1ccc(-c2coc3cc4oc(=O)cc(-c5ccccc5)c4cc23)cc1F	none
O=C(Nc1ccccc1)c1nnn(Cc2ccccc2)c1NC(=O)C(F)(F)F	aSyn UTR act -72
CCN1Cc2c(/C=C/c3ccccc3)nc3ccc(OC)cc3c2N(c2cccc(Cl)c2)C1	aSyn UTR act -66
Cc1cc(=O)oc2cc(NC(=O)c3cccc(S(C)(=O)=O)c3)ccc12	aSyn UTR act -97
CC(C)(C)NC(=O)CSc1ncnc2c1cnn2-c1ccccc1	aSyn UTR act -73.1
Cc1ccc2cc(NC(=O)c3cccc(F)c3)ccc2n1	aSyn UTR act -79
Cc1cc(C)c(C(=O)CN2C(=O)NC3(CCCCCC3)C2=O)cc1C	aSyn UTR act -72
C/C(=N\NC(=O)c1ccn(C)n1)c1ccc(NC(=O)c2cccc(F)c2)cc1	aSyn UTR act -86
Cc1ccc(/C=C2\SC(=S)N(CCCC(=O)Nc3ccc(O)cc3)C2=O)cc1	none
CCOC(=O)CC(=O)CSc1ncnc2c1cnn2-c1ccccc1	aSyn UTR act -104.5
COc1ccc(-c2coc3cc(OC4OC(CO)C(O)C(O)C4O)ccc3c2=O)cc1 (stereo not drawn)	aSyn UTR act -124
O=C(Cc1ccc(N2CCNC2=O)cc1)N1CCCC(Nc2cccc(F)c2)C1 (stereo not drawn)	none
COc1ccc(-n2c(C)c(C)c3c(NCCCO)ncnc32)cc1	aSyn UTR act -80.6
CC(=O)Nc1ccc(/C=N/Nc2nc3ccccc3[nH]2)cc1	aSyn UTR act -101
CCc1ccc(NC(=O)Nc2cccc(OC)c2)cc1	aSyn UTR act -198.6
CCCC(=O)c1ccc(N2CCOCC2)c(F)c1	aSyn UTR act -97
Cc1ccc(C(=O)N/N=C/c2ccc(-c3cccc(C(F)(F)F)c3)o2)cn1	none
Cc1cccc2sc(NC(=O)C3CCCO3)nc12 (stereo not drawn)	aSyn UTR act -126
Cc1cccc(Nc2nc(-c3ccc(F)cc3)cs2)n1	aSyn UTR act -137
CC(=Nc1cccc(C)c1)c1sc2ccccc2c1O	aSyn UTR act -215.0
O=C(NCCc1ccccc1)c1cccc(Br)c1	aSyn UTR act -131.4
Cc1cc(C(=O)OC(C(=O)Nc2ccc(C)c(Cl)c2)c2ccccc2)c(C)o1 (stereo not drawn)	aSyn UTR act -68.1
O=C(NCCCc1ccccc1)c1ccc(F)cc1	aSyn UTR act -101
COC(=O)c1nc(NC(=S)NC(=O)c2cccs2)sc1C	aSyn UTR act -80.5
COc1ccc(C2CC(c3ccccc3OC(=O)/C=C/c3ccccc3)=NN2C(C)=O)cc1 (stereo not drawn)	aSyn UTR act -69
COC(=O)c1sc(NC(=O)c2ccc(C)o2)nc1C	aSyn UTR act -203.0
COc1ccc(C2CC2/C(=N/OC(=O)c2cccs2)c2ccccc2)cc1 (stereo not drawn)	aSyn UTR act -152.6
COC(=O)Cn1c(=NC(=O)c2ccc([N+](=O)[O-])s2)sc2cc(Br)ccc21	aSyn UTR act -68
CCOC(=O)c1[nH]c2ccc(C)cc2c1N	aSyn UTR act -234
O=C(NCCc1ccccc1)c1coc(=O)c(Br)c1	aSyn UTR act -77
COc1cccc(CNc2cccc3cccnc23)c1O	aSyn UTR act -88
COC(=O)c1cn(CCOc2ccccc2)c2ccccc12	aSyn UTR act -153
COc1cccc(C(=O)Nc2nnc(-c3ccccc3)s2)c1OC	aSyn UTR act -113
CCOc1ccc(NC(=O)NC(=O)N(C)S(=O)(=O)c2ccc(C)cc2)cc1	aSyn UTR act -82
